# Screening data from PubChem.
# SARS PLpro yeast: SARS-CoV PLP inhibition in yeast | S. cerevisiae expressing SARS-CoV PLpro, growth rescue | Potency, µM (series often up to 32.9 µM), for inactives: at the highest dose activity, positive = growth rescue, actives largely listed as activators | actives 0.19% (n = 330,000) | AID 485353; calls by dose curve; note: potency is the fitted concentration of half-maximal effect; 0% is about no effect; nearly all actives have a fitted effect of over 55% in size
# HCMV antiviral: inhibitors of human cytomegalovirus; HFF cells, HCMV-luciferase reporter, 72 h; active compounds read low; activity change, negative = inhibition, % at 57.5 µM; actives 4.5% (n = 410,000); AID 1259415; in the data active = activity change below about -60%; inconclusive = no clear call, values can overlap the other calls; inactive = above about -39%; note: % is set by controls: 0 for no effect and ±100 for the full control effect
#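 After 16 h attachment at 37C, HFF cells received test compound and HCMV-luciferase (1 PFU/cell); reporter luminescence read 72 h later, data normalized against buffer-only and known inhibitor Salinomycin.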
# Pf growth 96h: P. falciparum growth inhibition at 96 hour, primary screen for plastid delayed-death inhibitors; Potency, µM (highest dose often 28.7 µM), for inactives: at the top dose activity change, negative = inhibition, actives largely listed as inhibitors; AID 504834; P. falciparum luciferase reporter growth, 96 h; actives 6.9% (n = 320,000); note: potency is the fitted concentration of half-maximal effect; % is set by controls: 0 for no effect and ±100 for the full control effect
#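 Delayed-death screen, second-generation endpoint: infected erythrocytes, 2% hematocrit, 0.05% parasitemia final; 96 hours at 37 C, 5% CO2; luciferase detection reagent; luminescence decrease equals reduced growth.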
# Sm TGR inh: blocks Schistosoma mansoni thioredoxin glutathione reductase | Q962Y6 | purified TGR, DTNB reduction, TNB absorbance 405 nm | Potency, µM (series often up to 114 µM), for inactives: at the highest dose activity change, negative = inhibition, actives largely listed as inhibitors | actives 3% (n = 360,000) | AID 485364; note: potency is the fitted concentration of half-maximal effect; % is set by controls: 0 for no effect and ±100 for the full control effect; nearly all actives have a fitted effect of over 60% in size
#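 TGR 20 nM + NADPH 100 uM (dispensed conc.), cpd preinc 15 min RT; start with NADPH (500 uM addition) then DTNB (15 mM addition). Kinetic TNB absorbance, 405 nm filter. Four-parameter Hill fit across titration.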
# HCV inhibitor: inhibitors of hepatitis C virus infection; Huh7.5.1 HCVcc-Cre infection, luciferase reporter, 44 h; Potency, µM (series often up to 41.8 µM), without a hit: top-dose activity change, negative = inhibition, hits mostly inhibitors; actives 3.4% (n = 340,000); note: potency is the fitted concentration of half-maximal effect; % is set by controls: 0 for no effect and ±100 for the full control effect
#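 A cell-based infection assay in which seeded cells (1,000 per well) receive test compound after 4 h, are inoculated with HCVcc-Cre at approximately 0.5 moi, and are incubated 44 h before luminescence detection.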
# Pf growth 48h: P. falciparum growth inhibition at 48 hours (one generation) | P. falciparum luciferase growth in erythrocytes, 48 h | Potency, µM (highest dose often 28.7 µM), for the others: at the top dose activity change, negative = inhibition, usual class: inhibitors | actives 5.9% (n = 310,000) | AID 504832; note: potency is the fitted concentration of half-maximal effect; % is set by controls: 0 for no effect and ±100 for the full control effect
#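 A one-generation exposure of luciferase-tagged malaria parasites in RPMI 1640/Albumax erythrocyte culture, 37 C and 5% CO2. Inhibition is inferred from decreased luminescence after adding detection reagent.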
# Numbers without * were called inactive; ? = inconclusive; nt = no result shown; [ ] = dose if it differs, or a comment. Shown are actives, neighbours in structure and some others; about 15% of the full set was active somewhere. Unless noted, calls come from the whole dose curve; as a rule, active = well fitted curve in the direction sought with a large enough effect; inconclusive = small, poorly fitted or top-dose-only effect, or another doubt; inactive = no such curve, though single readings can be large; an effect the other way counts as inactive or inconclusive.
SMILES,SARS PLpro yeast,HCMV antiviral,Pf growth 96h,Sm TGR inh,HCV inhibitor,Pf growth 48h
O=C(CSc1nc2ccccc2n1CCc1ccccc1)N1CCOCC1,-14%,-68*,?,1%,16%,-11%
O=C(O)/C=C/C(=O)Nc1ccccc1SC(F)(F)F,-83%,-1,0%,8.9µM*,10%,0%
Cc1cc(C(=O)N2CCC2(C)C(=O)NS(=O)(=O)c2cccc(OC(F)F)c2)nn1C (centres undefined),nt,21,nt,nt,nt,nt
COCC(C)n1c(COc2ccccc2F)nnc1SCC(=O)c1c(N)n(C)c(=O)n(C)c1=O (centres undefined),0%,15,?,-3%,-1%,10µM*
N#C/C(=C\c1ccc(-c2cccc([N+](=O)[O-])c2)o1)c1nnc(N2CCOCC2)n1-c1ccccc1,0%,-27,?,nt,nt,?
CCOc1ccc(C(=O)CC(C(=O)O)N2CCN(Cc3ccccc3)CC2)cc1 (centres undefined),3%,nt,34%,7.9µM*,-4%,29%
O=S(=O)(C/C(=C/CO)S(=O)(=O)c1ccccc1)c1ccccc1,5%,-106*,?,4.5µM*,10µM*,?
Nc1cc(C(=O)OCC(=O)NCCNC(=O)COC(=O)c2ccc(Cl)c(N)c2)ccc1Cl,2%,-8,-29%,4%,8%,3%
COC(=O)c1ccc(-n2c(CCC(=O)O)ccc2-c2ccccc2)cc1,-4%,nt,3.7µM*,14µM*,7%,-3%
CC1CC(C)(C)CC2(C1)NC(=O)N(CC(=O)Nc1ccc3c(c1)OCO3)C2=O (centres undefined),nt,8,nt,nt,nt,nt
CCOc1cc(CNCCCN2CCOCC2)cc(Br)c1OCc1ccccc1Cl,-2%,?,?,3%[57.1 µM],3.5µM*,?
Cn1c(=O)c2cc(C(=O)N3CCN(c4ccc(Cl)cc4)CC3)sc2c2ccccc21,nt,10,nt,10%,nt,nt
COc1ccccc1/C=C/c1nc2ccccc2n1C(C)C,nt,71,nt,-4%,nt,nt
C/C=C\C=C/C(=O)Nc1cccc(C2=NOC3(C2)C[C@@H](C(N)=O)N(C(=O)C2(C)CC2)C3)c1 (some centres undefined),2%,45,50%,1.8µM*,15%,56%
COc1ccc(C(=O)/C=C/C(=O)N(Cc2ccc3c(c2)OCO3)C(C(=O)NC2CCCCC2)c2ccncc2)c(O)c1 (centres undefined),-41%,?,15%,-5%,?,5.2µM*
Cc1[nH]nc(N=CC2=C(O)CC(c3ccco3)CC2=O)c1-c1ccccc1 (centres undefined),14%,2,7.4µM*,?,?,?
CC1CCCN(CCCNC(=O)c2ccc3c(c2)N(Cc2ccc(F)cc2)C(=O)c2ccccc2S3=O)C1 (centres undefined),?,-22,12µM*,-4%,?,13µM*
CN(C)CCNc1cc(-c2ccncc2)nc2ccccc12,0%,34,3.3µM*,?,-2%,12µM*
COc1cccc(CNC(=O)c2ccc3c(c2)nc2n3CCCCC2)c1OC,nt,15,nt,4%,nt,nt
CCn1cc(C(=O)O)c(=O)c2cnc(N3CCN(C(=O)Nc4cccc5ccccc45)CC3)nc21,8%,nt,?,0%,nt,0%
O=C(NC1CCCCC1NC(=O)c1ccco1)c1ccco1 (centres undefined),-5%,8,?,6%,20%,14%
O=C(NC12CC3CC(CC(C3)C1)C2)N1CCN(C(=O)c2ccco2)CC1,-2%,13,-1%,-1%,17%,35%
O=C(COc1ccc(S(=O)(=O)N2CCOCC2)cc1)Nc1ccc(Cl)c(C(F)(F)F)c1,0%,-31,-4%,-1%,?,9.3µM*
CC1=CC(c2ccccc2)NC(=S)N1 (centres undefined),25%,-30,?,-10%,-2%,-10%
CCN(CC)CCCN1C=C2C(=O)C(C)(OC(=O)CCc3ccccc3)C(=O)C=C2C=C1c1ccc(C#N)cc1 (centres undefined),1%,nt,?,40µM*,7%,?
SMILES,SARS PLpro yeast,HCMV antiviral,Pf growth 96h,Sm TGR inh,HCV inhibitor,Pf growth 48h
CCOC(=O)c1ccc(CN(Cc2ccc(F)cc2)S(=O)(=O)c2ccc(F)c(C(=O)Nc3ccc(Cl)cc3F)c2)cc1,nt,3,nt,4%,nt,nt
Cc1ccccc1C(=O)NCC(=O)OC(C)C(=O)NCc1ccco1 (centres undefined),0%,-22,-2%,1%,22%,28%
COc1ccccc1C1CCCN1Cc1nc(-c2cc3c(cc2Cl)OCO3)oc1C (centres undefined),-2%,-24,-13%,-3%,-20%,9.3µM*
COc1ccc(C(=O)N/C(=C\c2ccc(Cl)cc2)C(=O)NCCN2CCOCC2)cc1,nt,-1,nt,nt,nt,nt
O=C(Nc1ccc(SC(F)F)cc1)C1=COCCO1,-10%,-30,1.7µM*,-11%,-23%,141%
Cc1ccc(NC(=S)N(CCN(C)C)Cc2cccs2)cc1,-8%,-38,?,13%,?,-11%
O=C(/C=C/c1ccco1)Nc1ccccc1N1CCOCC1,-6%,-30,27%,20µM*,1%,17%
COc1ccc(Cl)cc1N(CC(=O)N1CCCC1)S(=O)(=O)c1ccc(C)cc1,0%,-28,?,-3%,6%,-28%
O=[N+]([O-])c1ccc(N/N=C/c2sc(N3CCOCC3)nc2-c2ccccc2)c(S(=O)(=O)Nc2ccccc2Cl)c1,1%,?,?,0%,3.5µM*,1.5µM*
Cc1nnc(NC(=O)c2cc(-c3ccco3)nc3ccccc23)s1,1%,-5,-3%,7.9µM*,11%,6%
CN(C)S(=O)(=O)Oc1ccsc1C(=O)Nc1cccc(Cl)c1Cl,-14%,-68*,?,-3%,?,-16%
C/C=C/C(=O)OCC(=O)Nc1cc(-c2cc(C)c(C)cc2C)nn1-c1ccccc1,-47%,7,?,-2%,-2%,-21%
C#CCOCCOCCOCCNc1nc(N2CCN(C(=O)CCCCCCCCCCNC(=O)[C@H]([C@@H](C)CC)n3cc(CCCCCN)nn3)CC2)nc(N2CCN(C(=O)CCCCCCCCCCNC(=O)[C@@H]([C@H](C)O)n3cc(C)nn3)CC2)n1,4%,nt,0.37µM*,-29%,16%,0.47µM*
CCOc1ccc(CCNC(=O)c2ccc3nc(CC)c(CC)nc3c2)cc1,1%,13,13µM*,-7%,?,-12%
COc1ccc(S(=O)(=O)N2c3ccccc3OCC2CC(=O)O)cc1 (centres undefined),1%,-18,16%,6%,?,-11%
OCCCCNCc1cc(Br)ccc1OCc1ccccc1,1%,-17,-6%,-5%,?,-43%[1.15 µM]
CCCCC(=O)N1CCN(c2nc3ccc(Cl)cc3s2)CC1,-5%,?,45%,-25%,7.9µM*,46%
Cn1c(N)c(C(=O)CSc2nnc(NC3CCCCC3)s2)c(=O)n(C)c1=O,-1%,-18,1.3µM*,4%,-4%,?
Cc1cc(C)n2nc(C(=O)OCC(=O)N3C(C)CCCC3C)nc2n1 (centres undefined),9%,-17,8%,-1%,-2%,-7%
Cc1ccc(C(=O)Nc2ncccc2O)cc1S(=O)(=O)N1CCCCC1,8%,-11,?,-8%,2%,?
O=C(N/N=C/c1cccc([N+](=O)[O-])c1)c1cc2ccccc2o1,8%,1,?,-2%,11µM*,5%
Cc1oc2ncnc(N)c2c1C,-1%,-9,139%,8%,2%,14%
N=C1/C(=C\c2coc3ccccc3c2=O)C(=O)N=C2SC(c3ccncc3)=NN12,-5%,28,?,0%,?,?
